Screen size: about 39,000 compounds; about 3,300 (8.5%) were called active. The entries come from a sample that favours actives as a whole.
The molecules below were run on HepG2 (assay: cytotoxicity call (relative viability < 0.9)). Settings: 10 µM.
In the case of `C[C@@H]1CN([C@@H](C)CO)C(=O)c2c(c3ccccc3n2C)-c2ccccc2CO[C@@H]1CN(C)C(=O)Oc1ccccc1`, the cytotoxicity call is reported as “inactive”.
For `CC(C)Oc1ccccc1CCN`, the cytotoxicity call was “inactive”.
For `O=C(O)C[C@H]1CC[C@@H]2NC[C@H](O)COC[C@H]2O1`, the cytotoxicity call was “inactive”.
In the case of `CC1CCC2(NC1)OC1CC3C4CCC5CC(O)CCC5(C)C4CCC3(C)C1C2C.Cl` (centres undefined), the cytotoxicity call is reported as “inactive”.
`NC(=O)c1cc([N+](=O)[O-])cc([N+](=O)[O-])c1` [listing 2 of 2 here] was tested, and the cytotoxicity call was “inactive”.
With `Cc1ccc(OC(=O)N(C)C[C@@H]2OCc3ccccc3-c3c(n(C)c4ccccc34)C(=O)N([C@@H](C)CO)C[C@@H]2C)cc1` the cytotoxicity call was “inactive”.
With `Nc1nc(Cl)ncc1[N+](=O)[O-]` the cytotoxicity call was “inactive”.
In the case of `CCN1C[C@H]2C[C@H](C(=O)NCC3CC3)[C@@H](C1)O2`, the cytotoxicity call is reported as “inactive”.
With `Cc1o[nH]c(=O)c1C[C@H](N)C(=O)O` the cytotoxicity call was “inactive”.
In the case of `COCCN1[C@@H]2CC[C@H]1CN(c1ncccn1)C2`, the cytotoxicity call is reported as “inactive”.
In the case of `CC1=C2C3OC(=O)C(C)C3CCC2(C)C=CC1=O` (centres undefined), the cytotoxicity call is reported as “inactive”.
In the case of `N[C@@H](C(=O)O)c1nn[nH]n1`, the cytotoxicity call is reported as “inactive”.
In the case of `O=C(O)C(Cl)Cl`, the cytotoxicity call is reported as “inactive”.
With `COc1ccc(C2(CN)CCOCC2)cc1` the cytotoxicity call was “inactive”.
For `CC(C)c1cccc2c1OCC[C@H](N)[C@@H]2O`, the cytotoxicity call was “inactive”.
For `O=C1N[C@@H]2C(=C[C@H](O)[C@@H](O)[C@H]2O)c2cc3c(c(O)c21)OCO3`, the cytotoxicity call was “active”.
`O[C@H]1[C@H]2[C@H](O)CCCN2C[C@H]1O` was tested, and the cytotoxicity call was “inactive”.
In the case of `C[C@@H](CN)CC(=O)O`, the cytotoxicity call is reported as “inactive”.
`N[C@H]1Cc2ccccc2[C@@H]1O` was tested, and the cytotoxicity call was “inactive”.
For `NCC1(c2ccc(Cl)cc2)CC1`, the cytotoxicity call was “inactive”.
With `CC1OC(OC2CC(O)C3(CO)C4C(O)CC5(C)C(C6=CC(=O)OC6)CCC5(O)C4CCC3(O)C2)C(O)C(O)C1O.O.O.O.O.O.O.O.O` (centres undefined) the cytotoxicity call was “active”.
In the case of `Cc1cc(O)ccc1Cl`, the cytotoxicity call is reported as “active”.
In the case of `CN(CC[C@H](N)CC(=O)N[C@H]1C=C[C@@H](n2ccc(N)nc2=O)O[C@@H]1C(=O)O)C(=N)N`, the cytotoxicity call is reported as “inactive”.
In the case of `CC(=O)Nc1cc([As](=O)(O)O)ccc1O`, the cytotoxicity call is reported as “inactive”.
`CC(C)[C@H]1CNC(=O)C1` was tested, and the cytotoxicity call was “inactive”.
`O=C1[O][Pt]2([NH][C@@H]3CCCC[C@H]3[NH]2)[O]C1=O` was tested, and the cytotoxicity call was “inactive”.
In the case of `O=[N+]([O-])C(Br)(CO)CO` [listing 1 of 2 here], the cytotoxicity call is reported as “active”.
In the case of `Cc1ccc2cc3c(ccc4ccccc43)c3c2c1CC3`, the cytotoxicity call is reported as “active”.
`CC(C)(C)[C@@]1(O)C[C@H]2OC(=O)C[C@]23C(=O)O[C@H]2OC(=O)[C@@H](O)[C@]231` was tested, and the cytotoxicity call was “inactive”.
`O=C(O)[C@H]1N[C@H]2CC[C@@H]1C2` was tested, and the cytotoxicity call was “inactive”.
`CC(C)[C@@H](Br)C(=O)NC(N)=O` was tested, and the cytotoxicity call was “inactive”.
In the case of `CC(=O)OC1CC(OC(C)=O)C2(C)C(CC(OC(C)=O)C3(C)C2CCC2(C)C(c4ccoc4)C(=O)C4OC423)C1(C)C` (centres undefined), the cytotoxicity call is reported as “inactive”.
For `O=C1C[C@@H](c2ccc(O)cc2)CN1`, the cytotoxicity call was “inactive”.
`CNCC(=O)c1ccc(O)c(O)c1` was tested, and the cytotoxicity call was “inactive”.
For `O=C1CC2(CCNCC2)CN1`, the cytotoxicity call was “inactive”.
In the case of `COC(=O)[C@]1(Cc2ccccc2N=[N+]=[N-])N=C(c2ccc(OCCCO)cc2)O[C@@H]1c1ccccc1CN=[N+]=[N-]`, the cytotoxicity call is reported as “inactive”.
For `CC(C)C[C@@H]1C(=O)N2CCC[C@@H]2[C@]2(O)O[C@@](NC(=O)[C@@H]3C=C4c5cccc6[nH]c(Br)c(c56)C[C@@H]4N(C)C3)(C(C)C)C(=O)N12`, the cytotoxicity call was “inactive”.
For `CC(C)[C@H](N)C(=O)N1CCC[C@H]1B(O)O`, the cytotoxicity call was “inactive”.
For `NCC[C@H](NC(=O)[C@@H](N)CCCNC(N)=N[N+](=O)[O-])C(N)=O.O=CC(F)(F)F`, the cytotoxicity call was “inactive”.
With `CC12CCC(O)CC1CCC1C2CC(O)C2(C)C(C3=CC(=O)OC3)CCC12O` (centres undefined) the cytotoxicity call was “active”.
With `CC1=NCCc2c1[nH]c1cc(O)ccc21.Cl.O.O` the cytotoxicity call was “active”.
With `CN1CCO[C@H]2CN(c3ncccn3)C[C@@H]21` the cytotoxicity call was “inactive”.
`CCC(N)C(O)c1ccc(O)c(O)c1.Cl` (centres undefined) was tested, and the cytotoxicity call was “active”.
In the case of `Clc1cc2c(cc1Cl)Oc1cc(Cl)c(Cl)cc1O2`, the cytotoxicity call is reported as “inactive”.
For `COc1c(C[C@@H](C)O)c2c3c(C[C@@H](C)O)c(OC)c(=O)c4c(O)cc5c(c6c(cc(O)c(c1=O)c62)OCO5)c43`, the cytotoxicity call was “active”.
In the case of `O[C@H]1[C@H](O)[C@@H](O)CN2CC[C@H](O)[C@H]12`, the cytotoxicity call is reported as “inactive”.
With `CC(=C1C(=O)NC(=O)NC1=O)c1ccc(N)cc1` the cytotoxicity call was “inactive”.
With `CCCCOC(=O)C1=CC(=O)CC(C)(C)O1` the cytotoxicity call was “active”.
For `Cn1ccnc1N1CCNCC1`, the cytotoxicity call was “inactive”.
With `CCC(=O)OC1CCC2C3CCC4=CC(=O)CCC4(C)C3CCC12C` (centres undefined) the cytotoxicity call was “inactive”.
With `COc1ccc(OC)c(CN)c1` the cytotoxicity call was “inactive”.
`Cc1[nH]c2ccccc2c1CN(C)C` was tested, and the cytotoxicity call was “inactive”.
`CN1CCOC[C@]2(CCCNC2)C1` was tested, and the cytotoxicity call was “inactive”.
For `C[C@@H]1O[C@@H](O[C@@H]2C[C@@H](O)[C@]3(CO)[C@H]4[C@H](O)C[C@]5(C)[C@@H](C6=CC(=O)OC6)CC[C@]5(O)[C@@H]4CC[C@]3(O)C2)[C@H](O)[C@H](O)[C@H]1O`, the cytotoxicity call was “active”.
`CCN(CC)S(=O)(=O)c1ccc(Cn2nc(C(=O)Nc3ccc(N4CCCCC4)cc3)c3ccccc32)cc1` was tested, and the cytotoxicity call was “inactive”.
In the case of `C[C@@H]1CCC(=O)O1`, the cytotoxicity call is reported as “inactive”.
For `CC(C)C12CN3CCN(CC(C3)C1=O)C2`, the cytotoxicity call was “inactive”.
With `Br.COc1ccc2c(c1)C13CCCCC1C(C2)N(C)CC3` (centres undefined) the cytotoxicity call was “inactive”.
With `NC(=O)c1cc([N+](=O)[O-])cc([N+](=O)[O-])c1` [listing 1 of 2 here] the cytotoxicity call was “inactive”.
For `S=C=Nc1cccc(C2(N3CCCCC3)CCCCC2)c1`, the cytotoxicity call was “active”.
In the case of `N[C@@]1(C(=O)O)CC[C@@H](C(=O)O)C1.N[C@]1(C(=O)O)CC[C@H](C(=O)O)C1`, the cytotoxicity call is reported as “inactive”.
`NCCc1cccs1` was tested, and the cytotoxicity call was “inactive”.
`COc1ccc2c(c1OC)C(=O)OC2C1c2cc3c(cc2CCN1C)OCO3` (centres undefined) was tested, and the cytotoxicity call was “inactive”.
With `CNCC(=O)c1ccc(O)c(O)c1.Cl` the cytotoxicity call was “inactive”.
`Cc1cccc(Cc2c[nH]cn2)c1C.Cl` was tested, and the cytotoxicity call was “inactive”.
For `CCN1C[C@]2(C)CC[C@H](O)[C@@]34[C@@H]5C[C@H]6[C@H](O)[C@@H]5[C@](O)(C[C@@H]6OC)[C@](O)([C@@H](OC)[C@H]23)[C@@H]14`, the cytotoxicity call was “inactive”.
For `O=C1C[C@H](c2ccccc2)[C@@H]2CNCCN12`, the cytotoxicity call was “inactive”.
`OC1(c2cccnc2)CCNCC1` was tested, and the cytotoxicity call was “inactive”.
`C[C@@H]1C(=O)NC[C@@H]2CN(CC3CC3)C[C@@H]21` was tested, and the cytotoxicity call was “inactive”.
With `Cc1nc[nH]c1CCN` the cytotoxicity call was “inactive”.
`C[C@@H]1CN([C@@H](C)CO)C(=O)CCCn2cc(nn2)CO[C@H]1CN(C)C(=O)Oc1ccc2ccccc2c1` was tested, and the cytotoxicity call was “inactive”.
In the case of `CN1C(=O)[C@@]23C[C@]4([C@@]56C[C@]78SS[C@](CO)(C(=O)N7[C@@H]5Nc5ccccc56)N(C)C8=O)c5ccccc5N[C@H]4N2C(=O)[C@@]1(CO)SS3`, the cytotoxicity call is reported as “active”.
With `C[C@H](CO)N1C[C@H](C)[C@H](CN(C)C(=O)Oc2cccc3ccccc23)OCc2cn(nn2)CCCC1=O` the cytotoxicity call was “inactive”.
For `O=C(OC1CC2CCC(C1)[N+]21CCCC1)C(O)(c1ccccc1)c1ccccc1.[Cl-]` (centres undefined), the cytotoxicity call was “inactive”.
For `C1CNC[C@@H](N2CCCC2)C1`, the cytotoxicity call was “inactive”.
`O=C1[O][SbH]23[O]C(=O)C([O]2)C2[O][SbH]4([O]C(=O)C([O]4)C1[O]3)[O]C2=O` was tested, and the cytotoxicity call was “active”.
`OCc1ccc2c(c1)OCO2` was tested, and the cytotoxicity call was “inactive”.
For `Cc1ccc(OC(=O)N(C)C[C@@H]2OCc3ccccc3-c3c(n(C)c4ccccc34)C(=O)N([C@@H](C)CO)C[C@H]2C)cc1`, the cytotoxicity call was “inactive”.
With `CN1C[C@@H](C(=O)O)CN2CCN(C(=O)c3ccncc3F)C[C@@H]2C1` the cytotoxicity call was “inactive”.
For `Cl.O=C1CCC2(O)C3Cc4ccc(O)c5c4C2(CCN3CC2CC2)C1O5` (centres undefined), the cytotoxicity call was “inactive”.
`CN1CCN(C(=O)[C@H]2C[C@H]3CN(c4ncccn4)C[C@@H]3N2C)CC1` was tested, and the cytotoxicity call was “inactive”.
`CC(C)C[C@@H](N)C1(c2ccc(Cl)cc2)CCC1` was tested, and the cytotoxicity call was “inactive”.
In the case of `COc1cc2c(c(OC)c1OC)-c1ccc(OC)c(=O)cc1C(NC(C)=O)CC2` (centres undefined), the cytotoxicity call is reported as “active”.
In the case of `[N-]=[N+]=NCc1ccccc1C[C@]1(C(=O)N2CCCCC2)N=C(c2ccc(OCCCO)cc2)O[C@H]1c1ccccc1N=[N+]=[N-]`, the cytotoxicity call is reported as “active”.
For `NC[C@@H](CS(=O)(=O)O)c1ccc(Cl)cc1`, the cytotoxicity call was “inactive”.
`OCC(Br)(Br)Br` was tested, and the cytotoxicity call was “inactive”.
In the case of `c1ccc2sc(C3(N4CCCC4)CCCCC3)cc2c1`, the cytotoxicity call is reported as “inactive”.
In the case of `C[C@H](CO)N1C[C@H](C)[C@H](CN(C)C(=O)Oc2ccc3ccccc3c2)OCc2cnnn2CCCC1=O`, the cytotoxicity call is reported as “inactive”.
`O=[N+]([O-])C(Br)(CO)CO` [listing 2 of 2 here] was tested, and the cytotoxicity call was “active”.
In the case of `C/C(=C\[C@@H](N)C(=O)O)CP(=O)(O)O`, the cytotoxicity call is reported as “inactive”.
For `C[C@@H]1CC[C@@]2(OC1)O[C@H]1[C@@H](O)[C@H]3[C@H]4CC[C@H]5C[C@H](O[C@@H]6O[C@H](CO)[C@H](O[C@@H]7O[C@H](CO)[C@@H](O)[C@H](O[C@@H]8OC[C@@H](O)[C@H](O)[C@H]8O)[C@H]7O[C@@H]7O[C@H](CO)[C@H](O)[C@H](O[C@@H]8O[C@H](CO)[C@@H](O)[C@H](O)[C@H]8O)[C@H]7O)[C@H](O)[C@H]6O)[C@H](O)C[C@]5(C)[C@@H]4CC[C@]3(C)[C@H]1[C@@H]2C`, the cytotoxicity call was “inactive”.
In the case of `O=C(O)C=CC(=O)O.c1ccc2nc(N3CCNCC3)ccc2c1`, the cytotoxicity call is reported as “active”.
In the case of `CNC(C)(C)Cc1ccccc1.O=S(=O)(O)O`, the cytotoxicity call is reported as “inactive”.
`C=CC1CN2CCC1CC2C(O)c1ccnc2ccccc12` (centres undefined) was tested, and the cytotoxicity call was “inactive”.
In the case of `CN1CC2(CNC2)OCCS1(=O)=O`, the cytotoxicity call is reported as “inactive”.
With `COC(=O)[C@@]1(Cc2ccccc2CN=[N+]=[N-])N=C(c2ccc(OCCCO)cc2)O[C@H]1c1ccccc1N=[N+]=[N-]` the cytotoxicity call was “inactive”.
In the case of `COc1cc2c(cc1O)CCNC2C` (centres undefined), the cytotoxicity call is reported as “inactive”.
For `CC1(C)C(=O)C=CC2(C)C1=C(O)C(=O)C1(C)C2CCC2(C)C(c3ccoc3)CC3OC321` (centres undefined), the cytotoxicity call was “active”.
`C=CC=CCC1=C(C)C(OC(=O)C2C(C=C(C)C)C2(C)C)CC1=O` (centres undefined) was tested, and the cytotoxicity call was “inactive”.

— the antibiotic and cytotoxicity screens of Wong et al. (2023)
